Reference: PubChem BioAssay
Several values for one entry are separate records, joined by “and”; a condition that tells them apart may be missing. Equal entries are not always repeated. Activity calls are given as the source filed them.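 Rule for the calls, unless noted: active = compounds whose cell count with miR-34 switched on is under 0.7 times the count with it off; inactive = the rest.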

How the values were obtained:
[1] = hESC survival regulators, cell-based (AID 493140; call rule not given here;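 note: cells exposed to compounds for four days before counting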); details: human embryonic stem cell survival screen; stronger effect = higher value
[2] = liver-stage malaria parasite growth inhibition, primary screen, cell-based, HepG2, luciferase luminescence, HepG2 viability (AID 624349; in the data active = parasite load remaining mostly below about 12%, no sharp cut-off; inactive = mostly above about 10%;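 note: 100% = mean of DMSO negative control wells on the same plate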); details: P. berghei liver stage in HepG2, luciferase luminescence, concentration not given here; parasite load remaining: stronger effect = lower value; viability: measured here: HepG2 viability without parasites
[3] = sensitizers of A549 cells to miR-34 induction, primary screen, imaging, A549 dox-inducible miR-34, nuclei and caspase counts (AID 1347080); details: A549 miR-34 inducible, Hoechst nuclei count, 48 h
[4] = survival rescue of mitochondrial mutant cells in low glucose, primary screen, MELAS cybrids, Rieske KO mouse fibroblasts, CellTiter-Glo (AID 1508586;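 active = mean z-score across replicates of 1.96 or higher in either the MELAS or the Rieske mutant cell line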;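 note: z relative to plate mean and SD of compound and empty wells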)
[5] = stronger effect = lower value, cell number ratio, induced over uninduced
[6] = measured here: relative caspase fold change +Dox/-Dox
[7] = measured here: total cells with miR-34 induction, stronger effect = lower value
[8] = measured here: total cells without miR-34 induction
[9] = MELAS cybrid survival, CellTiter-Glo 48 h, stronger effect = higher value
[10] = Rieske KO mouse fibroblast survival, CellTiter-Glo 72 h

Row | SMILES | survival [1] | parasite load remaining [2] | viability [2] [%] | fold change [3, 5] | fold change [3, 6] | cell count [3, 7] | cell count [3, 8] | z-score [4, 9] | z-score [4, 10]
1 | CNC(=O)c1c(I)c(C(=O)NCC(=O)Nc2c(I)c(C(=O)O)c(I)c(C(=O)NCCO)c2I)c(I)c(N(C)C(C)=O)c1I | 10.4 (inactive) | 91.6% (inactive) | 71.7 | 0.94 (inactive) | 0.7 | 9020 | 9600 | -0.247 (inactive) | 0.501
2 | CN/C(=C/[N+](=O)[O-])NCCSCc1csc(CN(C)C)n1 |  | 74.7% (inactive) | 97.8 | 0.889 (inactive) | 0.967 | 9080 | 10200 | 0.561 (inactive) | -0.45
3 | CN(C)CC/C=C1\c2ccccc2CSc2ccccc21 |  | 36.7% (inactive) | 110 | 0.831 (inactive) | 1.19 | 6880 | 8280 | -0.0112 (inactive) | -0.183
4 | CCC(=O)OCC(=O)C1(OC(=O)CC)[C@H](C)C[C@H]2[C@H]3[C@H]([C@@H](O)C[C@@]21C)[C@@]1(C)C=CC(=O)C=C1C[C@H]3Cl (stereo not given in full) | 4.33 (inactive) | 104% (inactive) | 97.3 | 0.785 (inactive) | 1.32 | 6260 | 7980 | 0.535 (inactive) | 0.903
5 | COc1cc(N)c(Cl)cc1C(=O)N[C@H]1CCN(CCCOc2ccc(F)cc2)C[C@H]1OC |  | 43.8% (inactive) | 91.1 | 0.886 (inactive) | 2.08 | 7400 | 8350 | -0.0533 (inactive) | 0.31
6 | CC(=O)N[C@@H](CC(=O)N[C@H](CCC(=O)O)C(=O)O)C(=O)O |  | 91.6% (inactive) | 69.1 | 0.929 (inactive) | 1.02 | 9500 | 10200 | 0.603 (inactive) | 0.146
7 | O=C(O)C=Cc1ccc(O)c(O)c1 | 7.75 (inactive) | 59.8% (inactive) | 95.6 | 0.886 (inactive) and 0.85 (inactive) | 1.16 and 0.929 | 9150 and 8100 | 10300 and 9530 | -0.35 (inactive) | 0.227
8 | CCSc1ccc2c(c1)N(CCCN1CCN(C)CC1)c1ccccc1S2 | 1.5 (inactive) | 77.3% (inactive) | 70.9 | 0.933 (inactive) | 0.655 | 7330 | 7860 | -1.53 (inactive) | 0.455
9 | CC(=O)Nc1c(I)c(C(=O)N[C@H]2C(O)O[C@H](CO)[C@@H](O)[C@@H]2O)c(I)c(N(C)C(C)=O)c1I (stereo not given in full) |  | 113% (inactive) | 109 | 0.901 (inactive) | 1.22 | 9390 | 10400 | 0.559 (inactive) | 0.37
10 | Cc1onc(-c2c(F)cccc2Cl)c1C(=O)N[C@@H]1C(=O)N2C(C(=O)O)C(C)(C)S[C@H]12 (stereo not given in full) | 15.2 (inactive) | 131% (inactive) | 74.7 | 0.98 (inactive) | 0.516 | 9050 | 9240 | 0.325 (inactive) | 0.193
